Values without a mark were called inactive. No rule for the calls is given here.

What is called inhibition is the change of the read-out against control, counted positive when it falls.

The target of the assay is Pantothenate synthetase (Mycobacterium tuberculosis (strain ATCC 25618 / H37Rv)) (UniProt P9WIL5). Kind of assay: Coupled enzyme confirmation of inhibitors against recombinant Mtb PanC (AID 375).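 Also: 0% = full reaction with vehicle and 100% = no enzyme background.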 The following applies: coupled enzyme assay; at 10 µM, hits give high values.
Chain of Pantothenate synthetase (Mycobacterium tuberculosis (strain ATCC 25618 / H37Rv)) (P9WIL5 whole entry, looked up): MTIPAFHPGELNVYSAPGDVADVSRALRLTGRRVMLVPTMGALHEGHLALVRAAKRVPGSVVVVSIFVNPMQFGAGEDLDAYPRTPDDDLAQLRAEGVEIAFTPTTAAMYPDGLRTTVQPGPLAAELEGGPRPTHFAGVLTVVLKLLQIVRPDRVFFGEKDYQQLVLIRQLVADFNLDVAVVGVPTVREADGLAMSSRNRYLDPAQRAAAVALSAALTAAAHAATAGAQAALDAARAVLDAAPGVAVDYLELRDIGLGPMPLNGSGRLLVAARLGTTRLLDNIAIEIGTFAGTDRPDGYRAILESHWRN
As for `OCc1nc(CO)n(Cc2ccccc2)n1`, the inhibition was 0%.
The value for `COC(=O)c1nc(N)sc1-c1ccccc1` was 0%.
With `COc1ccccc1-n1nnnc1SCc1cc2c(cc1Br)OCO2` the figure was 0%.
With `O=C(Nc1ccncc1)C1CCCN(S(=O)(=O)c2cccc3cccnc23)C1` (stereo not drawn) the figure was 0%; with `CC1Oc2ccccc2N(CC(=O)NCc2cccs2)C1=O` (stereo not drawn), 0%.
For `CCCc1cc(C(=O)Nc2sc3c(c2C#N)CCC3)no1`, the inhibition was 7%.
With `CCN1CCN(c2nc(C)nc3c2sc(=S)n3C)CC1`, the inhibition is 0%.
With `CCOc1ccc(-c2cn(S(=O)(=O)c3cccc4nsnc34)nc2N)cc1` the figure was 0%.
On to `CN(Cc1ccccc1)C(=O)c1cc(-c2ccc(Br)cc2)on1`, for which the inhibition was 0%.
With `Cn1c2c(c(=O)[nH]c1=O)C(NC(=O)c1ccco1)(C(F)(F)F)C(=O)N2` (stereo not drawn) the figure was 0%; with `Brc1ccccc1-c1nc(-c2ccccc2)no1`, 0%.
The value for `CC(C)(C)n1nnnc1C(c1cccc(C#N)c1)N1CCC(Cc2ccccc2)CC1` (stereo not drawn) was 2%; that for `CCOc1ccc(CN2C(=O)c3ccccc3C2C(=O)NCc2cccnc2)cc1` (stereo not drawn) was 0%.
On to `COc1ccc2nc(NC(=O)CSc3nnc(-c4ccoc4C)n3C)sc2c1`, for which the inhibition is 2%.
Turning to `Cc1cccc(-n2ncc3c(N(CCO)CCO)ncnc32)c1`, the inhibition is 0%.
The value for `COc1ccc(S(=O)(=O)Cc2ccc(C(=O)N3CCN(c4ccccc4)CC3)o2)cc1` was 0%; that for `CC(=O)Nc1ccc(S(=O)(=O)N2CCN(c3cc(C)nc4ccccc34)CC2)cc1` was 5%.
With `CC(CN1CCCCC1)OC(=O)c1ccc2c(c1)OCO2` (stereo not drawn) the figure was 0%; with `CCCn1c2c(c(O)c(C(=O)Nc3ccc(C)cn3)c1=O)CCCC2`, 4%.
The value for `Cc1csc(SCc2nc3sc4c(c3c(=O)[nH]2)CCC4)n1` was 0%; that for `CCCCCn1c(CN2CCN(C(=O)OCC)CC2)nc2c1c(=O)[nH]c(=O)n2C` was 3%.
`NS(=O)(=O)c1ccc(CCNC(=O)CCC2COc3ccccc3O2)cc1` (stereo not drawn): the inhibition is 0%.
With `Cc1cc(C(=O)NCc2cccnc2)n(-c2ccccc2)n1` the figure was 0%.
